# Entries with a potency or affinity are not part of this list.
# Assay: inhibitors of CD8+ T cell–vesicle binding, dose response, mouse 2C CD8+ T cells, flow cytometry (AID 485284);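 further: drosophila derived vesicles carrying Ld MHC with QL9 peptide plus B7-1 and ICAM-1; vesicle binding seen as anti-B7-1 PE fluorescence on CD8 gated cells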
# Conditions: 2C mouse CD8+ T cell-exosome binding; at 45 µM (top of the series)
row,SMILES,"binding remaining, % of control"
1,O=C(NCc1cccnc1)C(=O)NCC(c1ccco1)N1CCN(c2ccccc2)CC1 (centres undefined),110%
2,Cc1cc(N2CCN(C)CC2)nc2ccc(NC(=S)N3CCC4(CC3)OCCO4)cc12,147%
3,Cc1ccc(C)c(-n2c3nc(=O)[nH]c(=O)c-3cc3cc([N+](=O)[O-])ccc32)c1,133%
4,O=C(NCC1CCCCC1)c1ccc(Cl)c(S(=O)(=O)N2CCOCC2)c1,111%
5,COc1ccc([C@H]2CC(=O)C=C(c3c(C)cc(C)cc3C)C2)cc1,56.3%
6,Cc1noc(C)c1C(=O)OC(C)C(=O)N1CCc2ccccc21 (centres undefined),96.2%
7,Cc1ccccc1C(=O)N1CCC(C(=O)Nc2ccc(C)c(S(=O)(=O)N3CCCCC3)c2)CC1,134%
8,Cc1cc(F)ccc1S(=O)(=O)N1CCCOC1CNC(=O)C(=O)NC1CCCC1 (centres undefined),67.8%
9,CCOC(=O)c1c(N2C(=O)CC(Sc3ccccc3C(=O)O)C2=O)sc2c1CCCC2 (centres undefined),41.4%
10,Cc1ccc(S(=O)(=O)N2CCN(CCOc3c(Cl)cccc3Cl)CC2)cc1C,100%
11,Cc1nc2sc(C(c3ccccc3)N3CCN(c4ccccc4F)CC3)c(O)n2n1 (centres undefined),163%
12,Cc1cccc(NC(=O)CN2C(=O)N/C(=C\c3ccc(N4CCOCC4)cc3)C2=O)c1,142%
13,Cc1cccc(Nc2nc(-c3ccccn3)cs2)n1,69.7%
14,O=C1CCCc2sccc2N1,106%
15,COc1ccc(C(O)c2coc3ccc(O)c(CN(C)C)c23)cc1 (centres undefined),113%
16,CCCCN(C(=O)CCCc1nc2ccccc2s1)c1c(N)n(CC(C)C)c(=O)[nH]c1=O,187%
17,Cc1c(C(=O)NCCSCc2c(F)cccc2Cl)cnn1-c1ccc(Cl)cc1,144%

row,SMILES,"binding remaining, % of control"
1,CC1CCN(S(=O)(=O)c2csc(C(=O)Nc3ccccc3)c2)CC1,61.2%
2,CCOC(=O)C1(CC2CCCCO2)CCN(S(=O)(=O)c2ccc(C)s2)CC1 (centres undefined),105%
3,CCOC(=O)C1CCCN(c2cc(=O)n(-c3ccccc3Cl)c(=O)[nH]2)C1 (centres undefined),87.9%
4,CCOC(=O)C1CCN(C(=O)c2ccc(NC(=O)C3CCCO3)cc2)CC1 (centres undefined),218%
5,COc1ccccc1NS(=O)(=O)c1ccc(C)c(NC(=O)c2ccc(S(=O)(=O)N3CCCCCC3)cc2)c1,134%
6,O=C(Cc1c(Cl)cccc1Cl)Nc1cccc(S(=O)(=O)N2CCOCC2)c1,112%
7,O=C(Cc1ccc(S(=O)(=O)N2CCOCC2)s1)Nc1ccc(S(=O)(=O)N2CCCCC2)cc1,72.7%
8,O=S(=O)(c1ccc(F)cc1)N1CCC(O)(c2ccc3c(c2)OCO3)CC1,108%
9,CNCc1cn2cc(Cl)ccc2n1,125%
10,O=C(N/N=C/c1cccc(OC(=O)c2ccccc2Cl)c1)c1cccnc1,168%
11,NC(=O)C1CCN(c2nc(-c3cc4ccccc4o3)cs2)CC1,44.2%
12,CC(=O)Nc1ccc(S(=O)(=O)NC2CCSc3ccccc32)cc1 (centres undefined),273%
13,O=C(c1ccco1)N1CCN(C(c2ccccc2Cl)c2nnnn2Cc2ccco2)CC1 (centres undefined),17.4%
14,CCOC(=O)CSc1nnnn1-c1cc(OC)c(Cl)cc1OC,136%
15,COc1ccc(NC(=O)C2CCC(C(C)(C)C)CC2)cc1S(=O)(=O)N1CCCCC1 (centres undefined),97.1%
16,CCOC(=O)c1cnc(=O)[nH]c1C,189%
17,O=C(c1ccc(N2C(=O)C3CC=C(Cl)CC3C2=O)cc1)N1CCCCC1 (centres undefined),18.5%

# Reference: PubChem BioAssay AID485284 (NMMLSC, 2010)
